About 79,000 compounds went through this panel and 15% of them were active in at least one assay; those are over-represented in the sample as a whole. Active and inactive are the calls of the source. Rule as the data show it: active = growth inhibition above about 70%; inactive = the rest.

The assay is described as follows: NCI Yeast Anticancer Drug Screen. Data for the CLN2oe strain (AID 163).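 Also: 0% = growth of vehicle-only control cultures.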 As to conditions: S. cerevisiae CLN2oe strain, at 11.0 µM, stronger effect = higher value. The method, boiled down:
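Here, growth inhibition in a cell-cycle-altered yeast strain after compound exposure was quantified against vehicle control growth.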
In the case of `O=[N+]([O-])c1cc[n+]([O-])cc1`, the growth inhibition was -2% (inactive). The same measure for `CC1(C)CC(=O)C(/C=N/c2nc(-c3ccccc3)cs2)=C(O)C1`: 1% (inactive); for `Nc1nc(N)c2nc(CNc3ccc(C(=O)NC(CCC(=O)O)C(=O)O)cc3F)cnc2n1` (stereo not drawn): 18% (inactive); for `COC(=O)CC1(O)C(/C=C/c2ccccc2)C(C(=O)OC)C(=O)C(C(=O)OC)C1C(=O)OC` (stereo not drawn): -2% (inactive). The same measure for `CC(C)(C)c1ccc(NS(=O)(=O)c2ccc(N)cc2)cc1`: 1% (inactive); for `CCN(CC)CCNc1ccc([N+](=O)[O-])c2nc3ccccc3c(N)c12`: -12% (inactive); for `CCCCN(CCCC)C(=O)/C=C/c1ccccc1`: -23% (inactive). The same measure for `O=c1[nH]c(-c2ccccc2)nc2c1sc1nc3ccccc3n12`: -39% (inactive). Regarding `O=[N+]([O-])c1ccc2c(c1)/C(=N/N=C1c3ccccc3Cc3ccccc31)c1cc([N+](=O)[O-])cc([N+](=O)[O-])c1-2`, the growth inhibition was 99% (active). Take `CC(C)C(C)/C=C\C(C)C1CCC2C3=CC=C4CC(O)CCC4(C)C3CCC21C` (stereo not drawn): the growth inhibition is -2% (inactive). On to `O=C1Nc2ccc(Br)cc2C1=Nc1ccc2c(c1)OCO2`, for which the growth inhibition is 16% (inactive). As to `CCCCOCn1c(=O)[nH]c(=O)c2cc(Br)ccc21`, the growth inhibition was -38% (inactive).

As for `Cc1ccc(S/C(=C\C(=O)O)c2ccccc2)cc1`, the growth inhibition was 5% (inactive). As to `O=[N+]([O-])/C=C/c1cc(Cl)c(/C=C/[N+](=O)[O-])cc1Cl`, the growth inhibition is 49% (inactive). The same measure for `Cc1cc(S(=O)(=O)Nc2nnc3cnc4ccccc4n23)c(S)cc1Cl`: 16% (inactive).

Consider `O=C(/C=C/c1cc(Cl)cc(Cl)c1O)c1cccc(O)c1`, for which the growth inhibition is 74% (active). The same measure for `NC1CCCCC1N.Nc1c(N=Nc2ccc(-c3ccc(N=Nc4cc(S(=O)(=O)[O-])c5ccccc5c4N)cc3)cc2)cc(S(=O)(=O)[O-])c2ccccc12.[OH3+].[OH3+].[Pt+4]`: 22% (inactive). The same measure for `COC(=O)CCC(NC(=S)N/N=C(\C)c1ccccn1)C(=O)OC` (stereo not drawn): 18% (inactive); for `NC(=O)C(=O)NNc1ccccc1`: 41% (inactive).

As for `COc1cc(C2SCC(=O)N2c2ccc(-c3ccc(-n4c(-c5ccccc5)nc5ccccc5c4=O)cc3)cc2)ccc1O` (stereo not drawn), the growth inhibition is -7% (inactive). With `COc1ccc(/C=C/c2sc3ccccc3[n+]2CCCCI)cc1OC`, the growth inhibition was -8% (inactive). The same measure for `Cc1c(C(C)C)cc(OCCO)cc1C(C)C`: -4% (inactive); for `Cc1cc(NCCCCCCCCNc2cc(C)nc3cc(N)ccc23)c2ccc(N)cc2n1`: 39% (inactive); for `C=C(Cl)COC(=O)Nc1cccc(Cl)c1`: -10% (inactive).

Turning to `CC(=O)OC1CC2C(C)(C)C(=O)C=C[C@]2(C)C2CCC3(C)C(=CCC3[C@H](CO)C[C@H](O)C(=O)C(C)(C)O)[C@]12C` (stereo partly drawn), the growth inhibition was -7% (inactive). Consider `COc1ccc(/C=C/C(=O)c2ccccc2)cc1OC`, for which the growth inhibition is 19% (inactive). The same measure for `COc1c(O)c(C=O)c(Br)c(C=O)c1O`: 17% (inactive); for `O=[N+]([O-])c1cc(Cl)cnc1Br`: 4% (inactive); for `Cc1ccc2c(c1)C1(SC(C)C(=O)N1c1ccc(Cl)cc1)C(=O)N2` (stereo not drawn): 4% (inactive).

Turning to `COc1cc(CSc2ccc(O)cc2)cc(O)c1O`, the growth inhibition is 10% (inactive).

For `Cc1ccc2c3ccc4c(c3n(C)c2c1)C(=O)C=CC4=O`, the growth inhibition was -3% (inactive). The same measure for `O=C(Nc1ccc(Cl)cc1)Nc1nnc2nc(C(C(=O)c3cccc([N+](=O)[O-])c3Cl)c3nc4nnc(NC(=O)Nc5ccc(Cl)cc5)n4[nH]c3=O)c(=O)[nH]n12`: -5% (inactive). The same measure for `O=C(O)C1CC(c2ccccc2)=NN1c1ccccc1` (stereo not drawn): 22% (inactive). The same measure for `CCCCc1ccc(-n2c(C)c(COC(=O)NC)c(COC(=O)NC)c2C)cc1`: 5% (inactive); for `CCC(=O)c1cc(C(=O)C(=S)SC)cc(C(=O)C(=S)SC)c1`: 96% (active); for `CCn1c(O)c(C=Nc2ccccc2)s/c1=N/Nc1nc(-c2ccccc2)cs1`: -7% (inactive). On to `Cc1ccccc1N=C(NO)c1ccccc1`, for which the growth inhibition was -2% (inactive).

In the case of `Cc1nc2ccccc2nc1NNc1ccccc1`, the growth inhibition was 10% (inactive).

These data come from PubChem BioAssay (NCI).
